Inconclusive results are not listed. Values without a mark were called inactive. Calls of active or inactive are those of the source. The call rests on the fitted dose curve; in most records, active means well fitted activation curve with a large enough effect; inconclusive means small, poorly fitted or top-dose-only effect; inactive means flat fitted curve, though single readings scatter.
assay: Cellular Toxicity (caspase-3) Hek293 (AID 664); conditions: HEK293 caspase-3 activation, DMSO = 0%, 100 µM tamoxifen = 100%; series mostly up to 92.2 µM; caspase-3 activation: at the top concentration;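 further: cells exposed to compound for 16 h at 37 °C before readout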
Source text: NIH Chemical Genomics Center [NCGC]
NIH Molecular Libraries Screening Centers Network [MLSCN]
National Institutes of Environmental Health Sciences [NIEHS]
National Toxicology Program [NTP]
We have developed a 1536-well cell-based assay for quantitative high throughput screening (qHTS) against a number of cell lines to determine in vitro caspase 3/7 of small molecules. This particular assay uses the Hek 293 cell line which is derived from human embryonic kidney cells.
NCGC Assay Protocol Summary:
The Caspase-Glo 3/7 assay (Promega) is a homogeneous method to measure caspase-3 and caspase-7 activities in cultured cells. The quantitation of caspase 3/7 activity is based on the cleavage of a peptide-aminoluciferin substrate. After caspase cleaves the substrate the free aminoluciferin is liberated and serves as the substrate of luciferase, which generates the light. The luminescent signal is proportional to amount of caspase 3/7 activity present.
Using the Caspase-Glo 3/7 assay, the amount of caspase 3/7 activity was measured in the Hek 293 cell line with complete culture medium following compound treatment for 16 hours. The assay was performed in opaque white 1536-well plates. In the screen, tamoxifen and doxorubicin were used as positive controls. Library compounds were measured for their ability to cause the activation of caspase 3/7 in the cell line, as reflected by an increase in luminescence signal, in a concentration-dependent manner. Data were normalized to the controls for basal activity (DMSO only) and 100% stimulation (100 uM tamoxifen). AC50 values were determined from concentration-response data modeled with the standard Hill equation.
qHTS protocol for caspase 3/7 assay in Hek 293 cells
[Step] [Parameter] [Value] [Description]
2. Time; 5 hr; 37 °C incubation
4. Controls; 23 nL; Tamoxifen 0.23 uM to 100 uM & Doxorubicin 7.0 pM to 100 uM
5. Time; 16 hr; 37 °C incubation
6. Reagent; 5 uL; Caspase-Glo 3/7 reagent
7. Time; 20 min; Room Temperature
8. Detection; Luminescence; Viewlux plate reader
Keywords: caspase 3/7, apoptosis, Hek 293 cell line, luminescence, NTPHTS, NTPHTS_NCGC, NIEHS, EPA, DSSTox, MLSMR, MLSCN, NIH Roadmap, qHTS, NCGC

In the case of `C1CCC(NC2CCCCC2)CC1`, the outcome is reported as “inactive”.
For `COc1ccc(C(c2ccc(OC)cc2)C(Cl)(Cl)Cl)cc1`, the outcome was “inactive”.
With `O=S(=O)(c1ccc(Cl)cc1)c1ccc(Cl)cc1` the outcome was “inactive”.

Point of comparison: `OCCCBr`, “caspase-3 activation” value 1%. Against it:
- Nc1ccc(Cl)cc1 — lower, -0.553%
- CCOCCOC(C)=O — lower, -1.14%
- Cc1cc(O)ccc1Cl — lower, -1.06%
- O=[N+]([O-])c1c2ccccc2cc2ccccc12 — higher, 4.7%
- O=[N+]([O-])c1cc([N+](=O)[O-])c2ccccc2c1 — lower, -0.152%
- Nc1ccc(Sc2ccc(N)cc2)cc1 — higher, 2.64%
- CCOP(=O)(NC(C)C)Oc1ccc(SC)c(C)c1 (stereo unspecified) — lower, -1.15%
- CN(C)[C@@H]1C(=O)C(C(N)=O)=C(O)[C@@]2(O)C(=O)C3=C(O)c4c(O)cccc4[C@@](C)(O)[C@H]3[C@H](O)[C@@H]12 — lower, -0.858%
- c1cc2ccc3cccc4ccc(c1)c2c34 — higher, 2.48%
- CCCCC(CC)COC(=O)c1ccccc1C(=O)OCC(CC)CCCC (stereo unspecified) — lower, 0.891%
- CN(C)NC(=O)CCC(=O)O — lower, -1.61%
- O=C(O)C(Cl)Cl — lower, 0.00686%
- CC(=O)[O][Hg][c]1ccccc1 — lower, -10.2%
- CCCCCCCCc1ccc(O)cc1 — lower, 0.796%
- CC(C)(O)C(=O)Nc1ccc([N+](=O)[O-])c(C(F)(F)F)c1 — lower, 0.465%
- COC(C)(C)CCCC(C)C/C=C/C(C)=C/C(=O)OC(C)C (stereo unspecified) — higher, 1.38%
- O=C(O)COc1ccccc1 — higher, 1.38%
- O=[N+]([O-])c1c(Cl)c(Cl)cc(Cl)c1Cl — lower, 0.145%
- CCCCOC(=O)c1ccccc1C(=O)OCc1ccccc1 — higher, 3.05%
- C=CC(=O)NCNC(=O)C=C — lower, -1.78%
- Nc1ccc(Cl)cc1N — higher, 4.65%
- Nc1ccc([N+](=O)[O-])cc1 — higher, 1.22%

Reference: PubChem BioAssay (NCATS)
